Among the data in PubChem BioAssay (Tox21) are outcome and Potency values, retold here.

Assay [1] can be described thus: qHTS RealTime-Glo MT Cell Viability Assay in HEK293 cells - 0 hour (AID 1224880). Also: top concentration of the series differs between compounds; nearly all actives have a fitted effect of over 45% in size. Summed up:
(§1)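 Cells were seeded together with NanoLuc luciferase and a prosubstrate that viable cells reduce to a luciferase substrate. After a 5 h incubation at 37 C/5% CO2, compounds were added and luminescence was measured repeatedly during 40 h of treatment.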
(In general: qHTS replaces the single test concentration by a dilution series.)

Assay [2] can be described thus: A CellTox Green Cytotoxicity Assay to monitor cytotoxicity in HEK293 cells - 32 hour (AID 1224881). Also: nearly all actives have a fitted effect of over 40% in size. The essentials:
(§2)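 Nonlytic real-time cytotoxicity: HEK293 + CellTox Green reagent plated, 5 h preincubation, pintool compound addition (23 nL in DMSO), 37 C for 40 h, fluorescence measured at successive time points.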

Assay [3] can be described thus: A CellTox Green Cytotoxicity Assay to monitor cytotoxicity in HepG2 cells - 0 hour (AID 1224882). Also: nearly all actives have a fitted effect of over 35% in size. Summed up: (§3)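 Read-out is fluorescence of a cyanine dye excluded from live cells that stains DNA of dead HepG2 cells, with signal proportional to cytotoxicity. Plates were read at 0, 8, 16, 24, 32 and 40 h after compound addition.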
A short description of assay [4]: A CellTox Green Cytotoxicity Assay to monitor cytotoxicity in HepG2 cells - 32 hour (AID 1224883). Also: nearly all actives have a fitted effect of over 50% in size. Summed up: as §3
The nature of assay [5]: A CellTox Green Cytotoxicity Assay to monitor cytotoxicity in HEK293 cells - 8 hour (AID 1224884). Also: nearly all actives have a fitted effect of over 35% in size. Summed up:
as §2

Assay [6] is described as follows: qHTS RealTime-Glo MT Cell Viability Assay in HepG2 cells - 16 hour (AID 1224885). Also: nearly all actives have a fitted effect of over 50% in size. Summed up:
(§4)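 Compound treatment began 5 h after plating HepG2 cells (600/well) with NanoLuc luciferase and prosubstrate. Plates stayed at 37 C for 40 h; luminescence was captured at six time points, 0 h through 40 h.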

The nature of assay [7]: qHTS RealTime-Glo MT Cell Viability Assay in HEK293 cells - 8 hour (AID 1224887). Also: nearly all actives have a fitted effect of over 50% in size. Also: potency is read from the fitted curve at half-maximal effect. Summed up: as §1
Assay [8] is described as follows: A CellTox Green Cytotoxicity Assay to monitor cytotoxicity in HEK293 cells - 16 hour (AID 1224888). Also: nearly all actives have a fitted effect of over 35% in size. The essentials:
as §2

The nature of assay [9]: qHTS RealTime-Glo MT Cell Viability Assay in HepG2 cells - 0 hour (AID 1224889). Also: nearly all actives have a fitted effect of over 50% in size. The essentials: as §4
Assay [10] can be described thus: A CellTox Green Cytotoxicity Assay to monitor cytotoxicity in HepG2 cells - 8 hour (AID 1224890). Also: nearly all actives have a fitted effect of over 45% in size. The essentials:
as §3

A short description of assay [11]: qHTS assay to identify small molecule antagonists of the estrogen receptor alpha (ER-alpha) signaling pathway using the BG1 cell line in the presence of 0.1 nM 17-beta-estradiol - cell viability counter screen (AID 1259241). Also: nearly all actives have a fitted effect of over 40% in size. Summed up:
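The cell line endogenously expresses full-length ER-alpha and carries four EREs driving luciferase. Cells are cultured 5 days hormone-free, treated 22 hr with compounds and 0.1 nM estradiol, then viability is read by fluorescence.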

Assay [12] can be described thus: qHTS assay to identify small molecule antagonists of the androgen receptor (AR) signaling pathway using the MDA cell line in the presence of 0.5 nM R1881 - cell viability counter screen (AID 1259242). Also: nearly all actives have a fitted effect of over 45% in size. Summed up:
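Counter screen for cytotoxicity run in the same wells as the AR antagonist reporter screen: MDA-kb2 cells were treated 16 hr with test compounds and 0.5 nM R1881, then live-cell protease activity was measured by fluorescence.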

Assay [13] in a line: qHTS assay to identify small molecule HDAC inhibitors (AID 1259364). Also: top concentration of the series differs between compounds; nearly all actives have a fitted effect of over 45% in size. The essentials:
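Luminescence from a cell-permeant luminogenic class I/II HDAC substrate reports endogenous deacetylase activity in intact HCT-116 cells treated with compounds for 2 h.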

The nature of assay [14]: qHTS assay to identify small molecule HDAC inhibitors - cell viability counter screen (AID 1259365). The essentials:
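Viability readout: CellTiter-Glo luminescence. Wild-type HCT-116 cells, 2hr compound treatment following overnight attachment at 37 C.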

Assay [15] is described as follows: qHTS assay to identify small molecule agonists of the sonic hedgehog signaling (Shh) pathway - cell viability counter screen (AID 1259366). Also: nearly all actives have a fitted effect of over 50% in size. The essentials: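 Viability measured fluorometrically (CellTiter-Fluor, 1hr, 37C) in 3T3 Gli1-Luc reporter cells after 23hr compound exposure within a 24hr incubation at 37C/5% CO2.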
Assay [16] in a line: qHTS assay to identify small molecule antagonists of the sonic hedgehog signaling (Shh) pathway - cell viability counter screen (AID 1259367). Also: nearly all actives have a fitted effect of over 55% in size. The essentials: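 Seed 3T3 Gli1-Luc cells at 2,000 per well; incubate 4 hr; add compound in DMSO, then conditioned medium; incubate at 37C with 5% CO2; add CellTiter-Fluor after 23 hr; read fluorescence 1 hr later.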
Assay [17] can be described thus: qHTS assay to identify small molecule phospholipidosis (PLD) inducers (AID 1259344; active = well fitted curve in the direction sought with a large enough effect; an effect the other way counts as inactive or inconclusive). The essentials: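 Quantitative HTS in HepG2: compound plus LipidTOX Red dye for 24 h, paraformaldehyde fixation with Hoechst 33342, widefield high-content imaging; amiodarone as positive and DMSO as negative control.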
A short description of assay [18]: qHTS RealTime-Glo MT Cell Viability Assay in HEK293 cells - 24 hour (AID 1224886). Summed up:
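Quantitative high-throughput screen of the Tox21 10K library in HEK293: cells and RealTime-Glo reagents plated together, compound added at 5 h, luminescence monitored through 40 h at 37 C.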

Assay [19] deals with Estrogen receptor (Homo sapiens) (UniProt P03372). As to the kind of experiment: qHTS assay to identify small molecule antagonists of the estrogen receptor alpha (ER-alpha) signaling pathway using the BG1 cell line in the presence of 0.1 nM 17-beta-estradiol (AID 1259244). Also: nearly all actives have a fitted effect of over 50% in size. Summed up:
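Cells: VM7Luc4E2, endogenous ER-alpha, 4x ERE-luc stable. Pre-culture 5 d, phenol red-free, charcoal-stripped FBS. Plated 24 h, compound + E2 0.1 nM final, 22 h 37C/5% CO2. Readout ONE-Glo luminescence.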

Assay [20] concerns the target Androgen receptor (Homo sapiens) (UniProt P10275). Briefly: qHTS assay to identify small molecule antagonists of the androgen receptor (AR) signaling pathway using the MDA cell line in the presence of 0.5 nM R1881 (AID 1259243). Also: nearly all actives have a fitted effect of over 50% in size. The essentials:
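Luciferase luminescence is the read-out: compounds are tested for suppressing 0.5 nM R1881-driven MMTV reporter activity in MDA-kb2 cells after 16 hr at 37C.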

A number with no mark means an inactive call. Inconclusive results are not listed. The source made the active and inactive calls. Unless noted, calls follow the shape of the dose curve; as a rule, active = well fitted curve in the direction sought with a large enough effect in the repeat runs; inconclusive = weak or mixed curves; inactive = no such curve, though single readings can be large; an effect the other way counts as inactive or inconclusive.

Estrogen receptor (Homo sapiens), sequence (P03372 whole entry, looked up): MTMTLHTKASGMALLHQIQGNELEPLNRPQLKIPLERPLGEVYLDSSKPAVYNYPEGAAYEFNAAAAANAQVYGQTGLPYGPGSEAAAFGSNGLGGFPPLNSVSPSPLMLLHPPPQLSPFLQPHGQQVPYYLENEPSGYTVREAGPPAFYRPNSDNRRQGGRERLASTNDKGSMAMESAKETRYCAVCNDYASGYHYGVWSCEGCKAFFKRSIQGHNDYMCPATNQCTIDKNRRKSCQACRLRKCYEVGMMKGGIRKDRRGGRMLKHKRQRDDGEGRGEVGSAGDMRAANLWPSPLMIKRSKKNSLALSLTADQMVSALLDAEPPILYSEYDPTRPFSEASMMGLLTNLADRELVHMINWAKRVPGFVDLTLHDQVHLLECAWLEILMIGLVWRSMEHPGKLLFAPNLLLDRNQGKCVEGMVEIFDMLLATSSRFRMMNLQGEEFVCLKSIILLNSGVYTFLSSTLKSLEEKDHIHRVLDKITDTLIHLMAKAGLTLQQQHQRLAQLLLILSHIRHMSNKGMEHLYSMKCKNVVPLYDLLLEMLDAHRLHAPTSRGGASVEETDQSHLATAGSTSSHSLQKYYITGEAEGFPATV
Androgen receptor (Homo sapiens), sequence (P10275 whole entry, looked up): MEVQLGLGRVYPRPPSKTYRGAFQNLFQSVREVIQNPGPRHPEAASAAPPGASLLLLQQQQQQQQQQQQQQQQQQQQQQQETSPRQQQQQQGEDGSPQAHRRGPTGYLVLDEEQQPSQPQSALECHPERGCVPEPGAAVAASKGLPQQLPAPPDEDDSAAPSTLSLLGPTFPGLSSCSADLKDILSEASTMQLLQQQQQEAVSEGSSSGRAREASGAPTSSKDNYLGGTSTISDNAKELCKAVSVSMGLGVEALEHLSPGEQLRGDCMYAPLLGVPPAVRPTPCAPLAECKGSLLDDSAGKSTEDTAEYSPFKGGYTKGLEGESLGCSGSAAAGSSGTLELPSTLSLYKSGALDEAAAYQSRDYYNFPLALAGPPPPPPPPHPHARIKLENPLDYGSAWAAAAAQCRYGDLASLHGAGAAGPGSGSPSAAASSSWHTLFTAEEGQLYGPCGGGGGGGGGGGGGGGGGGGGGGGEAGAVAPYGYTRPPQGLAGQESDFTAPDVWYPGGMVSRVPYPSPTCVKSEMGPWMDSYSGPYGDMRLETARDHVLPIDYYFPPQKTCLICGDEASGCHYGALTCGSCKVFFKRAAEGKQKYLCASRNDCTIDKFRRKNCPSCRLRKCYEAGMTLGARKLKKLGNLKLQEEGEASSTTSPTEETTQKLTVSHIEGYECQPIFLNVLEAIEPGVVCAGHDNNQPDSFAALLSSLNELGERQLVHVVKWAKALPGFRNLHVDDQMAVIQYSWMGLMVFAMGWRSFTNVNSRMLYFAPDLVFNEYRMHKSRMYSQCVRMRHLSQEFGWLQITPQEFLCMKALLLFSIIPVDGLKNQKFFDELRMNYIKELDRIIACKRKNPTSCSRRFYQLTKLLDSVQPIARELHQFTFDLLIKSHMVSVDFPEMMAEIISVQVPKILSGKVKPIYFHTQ

For `O=C(O)C(Cl)Br` (stereo not given), the compound was classed as inactive in [1], in assay [3], in assay [9], in assay [11] and in assay [14]. Besides, the Potency result in [2], in assay [4], in [5], in assay [6], in [7] and in assay [8] was “inactive” in each case. Moreover, the Potency result in assay [10], in assay [12], in [13], in [15] and in assay [16] was “inactive” throughout.

As for `CCOC(=O)N(C)N=O`, the compound was called inactive in assay [1], in [3], in assay [9], in assay [11] and in assay [14]. In addition, the Potency result in assay [2], in [4], in [5], in assay [6], in assay [7] and in assay [8] was “inactive” in each case. For the same compound, the Potency entry in [10], in [12], in [13], in assay [15] and in [16] was “inactive” each time.

As for `CCc1cc(OC)c(C[C@H](C)N)cc1OC`, the call in assay [1], in assay [3], in assay [9] and in assay [11] was inactive. The Potency result in assay [2], in assay [4], in assay [5], in assay [6], in assay [7] and in assay [8] was “inactive” in each case. The Potency entry in [10], in assay [12], in assay [17], in assay [13] and in assay [16] was “inactive” each time.

Turning to `CC(C)(C)c1cc(O)ccc1O`, the outcome in assay [1], in assay [3] and in assay [9] was inactive. In addition, the Potency entry in assay [2], in assay [4], in assay [5], in [6], in [7] and in assay [8] was “inactive” throughout. Further, the Potency result in assay [10], in [12], in assay [17], in [13], in assay [15] and in assay [16] was “inactive” each time.

In the case of `CCOC(=O)C(Cl)Cc1cc(-n2nc(C)n(C(F)F)c2=O)c(F)cc1Cl` (stereo not given), the outcome in assay [1], in assay [3], in assay [9], in assay [11] and in assay [14] was inactive. Also, the Potency result in [2], in assay [4], in [5], in assay [18], in [8] and in [10] was “inactive” throughout. For the same compound, the Potency entry in assay [12], in [13], in assay [15] and in assay [16] was “inactive” each time. Besides, the Potency in assay [7] is 49 µM (active).

For `Oc1ccc(Cc2ccc(O)cc2)cc1`, the compound was called inactive in assay [1], in [3], in assay [9], in assay [11] and in [14]. The Potency entry in [2], in assay [4], in assay [5], in assay [6], in assay [7] and in assay [8] was “inactive” throughout. Besides, the Potency entry in assay [10], in [12], in [19], in assay [13], in [15] and in [16] was “inactive” in each case.

Consider `COP(=O)(OC)O/C(C)=C/C(=O)N(C)C`, for which the compound was called inactive in [1], in assay [3] and in [9]. Besides, the Potency result in [2], in [5], in assay [6], in assay [18], in assay [7] and in [8] was “inactive” in each case. Besides, the Potency result in [10], in [12], in assay [19], in assay [13], in assay [15] and in assay [16] was “inactive” each time.

As for `O=c1[nH]oc2c1CCNC2`, the outcome in [1], in assay [3], in assay [9] and in assay [11] was inactive. The Potency entry in assay [2], in assay [5], in assay [6], in assay [7], in assay [8] and in assay [10] was “inactive” in each case. For the same compound, the Potency entry in assay [12], in [19], in assay [17], in assay [13], in assay [15] and in [16] was “inactive” in each case.

Regarding `CCNP(=S)(OC)O/C(C)=C/C(=O)OC(C)C` (stereo not given), the outcome in assay [1], in assay [3], in assay [9] and in [14] was inactive. The Potency entry in assay [2], in assay [5], in [6], in assay [18], in assay [7] and in [8] was “inactive” throughout. The Potency entry in [10], in assay [12], in [19], in assay [15] and in [16] was “inactive” each time.

In the case of `CCCOC(=O)c1cncn1C(C)c1ccccc1` (stereo not given), the result in assay [1], in assay [9], in assay [11] and in assay [14] was inactive. Moreover, the Potency entry in assay [2], in [4], in assay [5], in assay [6], in assay [18] and in [7] was “inactive” throughout. Moreover, the Potency entry in assay [8], in assay [10], in [12], in [20], in assay [19] and in assay [13] was “inactive” in each case. Moreover, the Potency entry in assay [15] and in assay [16] was “inactive” in each case.

`O=C(O)c1c(Cl)ccc2cc(Cl)cnc12`: the compound was called inactive in assay [1], in assay [3], in [9], in assay [11] and in assay [14]. In addition, the Potency result in [2], in assay [5], in assay [6], in [18], in [7] and in assay [8] was “inactive” throughout. The Potency entry in assay [10], in assay [12], in assay [19], in assay [15] and in assay [16] was “inactive” throughout.
